Hits are enriched below; roughly 21% of the tested compounds scored in any of these assays.
CHX counter – counter-screen hit for Shiga toxin inhibitors, cycloheximide | cell reporter, cycloheximide protein synthesis inhibition counterscreen | max response, % | 300,000 compounds, 12% hits; in the data active = max response mostly above about 13%, no sharp cut-off; inactive = mostly below about 14%; also: read at 38.3 µM for the half of the compounds with a filed dose
FBPA Giardia inh – Giardia lamblia aldolase inhibition; A8B2U2; purified Giardia FBPA; Potency, µM (series often up to 59.6 µM), usual class: inhibitors; 290,000 compounds, 0.71% hits; AID 2451; also: nearly all actives have a fitted effect of over 55% in size
Target sequence (A8B2U2 whole entry, looked up): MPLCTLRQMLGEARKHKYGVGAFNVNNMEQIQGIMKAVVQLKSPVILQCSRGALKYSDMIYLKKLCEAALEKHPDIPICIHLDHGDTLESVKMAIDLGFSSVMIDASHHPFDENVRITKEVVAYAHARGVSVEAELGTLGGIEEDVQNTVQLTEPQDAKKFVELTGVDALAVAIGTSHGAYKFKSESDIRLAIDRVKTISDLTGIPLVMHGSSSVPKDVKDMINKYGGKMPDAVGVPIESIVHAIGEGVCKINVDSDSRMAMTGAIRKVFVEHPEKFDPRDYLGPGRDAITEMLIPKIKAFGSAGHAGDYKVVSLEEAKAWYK
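40 nM FBPA preincubated 10 min at RT with compound (up to 57.5 uM final), then substrate plus GAPDH/TPI/NAD/arsenate coupling and diaphorase/resazurin added. Fluorescence read after 20 min at RT, 525/598 nm.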
Pf growth 48h – P. falciparum growth inhibition at 48 hours (one generation). P. falciparum luciferase growth in erythrocytes, 48 h. Potency, µM (titrated, usually from 28.7 µM), most hits filed as inhibitors. 310,000 compounds, 5.9% hits. AID 504832
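Cell-based growth assay: transgenic P. falciparum expressing firefly luciferase, cultured in red cells within RPMI 1640 containing 0.5% w/v Albumax, 24 mM bicarbonate and gentamycin. A drop in luciferase activity indicates inhibition.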
Pf growth 96h – inhibits malaria parasite growth, 96 h | P. falciparum luciferase reporter growth, 96 h | 320,000 compounds, 6.9% hits | Potency, µM (doses to about 28.7 µM), hits mostly inhibitors
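96 h incubation, 37 C, 5% CO2, of luciferase-reporter P. falciparum-infected RBCs (2% hematocrit, 0.05% parasitemia final) with test compounds; endpoint luminescence.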
Shiga toxin inh – blocks Shiga toxin action in Vero cells; 290,000 compounds, 9.2% hits; AID 2315; Vero cells, Shiga toxin protein synthesis inhibition reporter; inhibition, % at 38.7 µM; in the data active = inhibition mostly above about 28%, no sharp cut-off; inactive = mostly below about 43%
NS1 function inh – influenza NS1 inhibition; 270,000 compounds, 0.4% hits; Potency, µM (top dose mostly 46.1 µM); calls by dose curve; also: actives are rising curves; nearly all actives have a fitted effect of over 50% in size
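In this qHTS, NS1 from influenza A is expressed in budding yeast, where it slows growth. Cells are switched from glucose to 2% galactose medium (pH 6.0, -URA), treated with compound, and growth recovery is read at OD600.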
Each line names hits and unclear results; the compound was inactive in the other large screens. Unless noted, calls follow the shape of the dose curve; as a rule, active = well fitted curve in the direction sought with a large enough effect; inconclusive = small, poorly fitted or top-dose-only effect, or another doubt; inactive = no such curve, though single readings can be large; an effect the other way counts as inactive or inconclusive.

CCOC(=O)N1CCN(C(=O)CSc2nnc(-c3ccc(C(C)(C)C)cc3)o2)CC1	none
Cc1nn(-c2ccccc2)c(C)c1C(=O)OCC(=O)N(C)c1c(N)n(Cc2ccccc2)c(=O)[nH]c1=O	Pf growth 48h inconclusive, Pf growth 96h 12µM (no result: CHX counter, FBPA Giardia inh, Shiga toxin inh, NS1 function inh)
Cc1cc(C)c2c(c1)c1nnc(SCCN3CCCCC3)nc1n2C	Pf growth 48h inconclusive, Pf growth 96h inconclusive
CC(=O)Nc1ccc(S(=O)(=O)NC(CC(=O)NCCc2ccccc2)C(C)C)cc1 (stereo unspecified)	CHX counter 31 (no result: Pf growth 48h)
CN(C)C(=O)COc1ccc(S(=O)(=O)c2ccc(OCC(=O)N(C)C)cc2)cc1	Pf growth 48h inconclusive
CN(Cc1ccccc1)C(=O)N[C@@H](Cc1ccccc1)C(=O)O	none
CCc1ccccc1NC(=S)N(CCCN1CCOCC1)Cc1ccccn1	none
Cc1ccccc1N(CC(=O)NC1CCCC1)C(=O)c1oc(C(C)(C)C)cc1C	FBPA Giardia inh inconclusive, Pf growth 48h 12µM, Pf growth 96h inconclusive
COc1ccc(CCN2CC(C(=O)N3CCC(OC)CC3)CCC2=O)cc1 (stereo unspecified)	none
O=C(COc1ccc2ccccc2c1)N1CCN(c2ccccc2O)CC1	Pf growth 48h inconclusive
COc1cc2nc(N3CCNCC3)nc(N)c2cc1OC	Pf growth 48h inconclusive (no result: Pf growth 96h)
COc1ccc(C(=O)NNC(=O)C(=O)Nc2ccc(C)cc2)cc1	none
O=C(Nc1ccccc1Cl)c1cc(S(=O)(=O)N2CCCCC2)ccc1N1CCOCC1	Pf growth 48h 9.28µM, Pf growth 96h 5.86µM
Cc1nc2cc(NCc3nc4ccccc4n3Cc3ccccc3)ccc2n1C	CHX counter 27, Shiga toxin inh 44
CCn1cc(C(=O)NCCc2ccc(OC)c(OC)c2)c(=O)c2cc(S(=O)(=O)N3CCOCC3)ccc21	Pf growth 48h 10.4µM, Pf growth 96h inconclusive
COC(=O)C1=CN(c2cccc(C)c2)C=C(C(=O)OC)C1c1cc(OC)c(O)c([N+](=O)[O-])c1	Pf growth 48h 8.28µM, Pf growth 96h inconclusive
C/C(=N\N1CCCCCC1)c1c(O)n(C2CCCCC2)c(=O)[nH]c1=O	Pf growth 48h inconclusive, Pf growth 96h 13µM
Nc1c(C(=O)Nc2ccc(Cl)c(C(=O)O)c2)sc2nc3c(cc12)CCCC3	none (no result: FBPA Giardia inh)
NCC(O)COCCC12CC3CC(CC(C3)C1)C2 (stereo unspecified)	NS1 function inh inconclusive
CCN(CC)CCNC(=O)CS(=O)Cc1nc(-c2ccccc2Cl)oc1C (stereo unspecified)	Pf growth 96h 10µM
Nc1oc2ccccc2c1C(=O)Cc1ccccc1O[C@@H]1O[C@H](CO)[C@@H](O)[C@H](O)[C@H]1O	none (no result: CHX counter, FBPA Giardia inh, Shiga toxin inh, NS1 function inh)
CN1CCN(c2ccc(Cl)cc2NC(=O)CN2C(=O)NC(C)(c3ccccc3)C2=O)CC1 (stereo unspecified)	Pf growth 48h 2.9µM, Pf growth 96h inconclusive (no result: CHX counter, FBPA Giardia inh, Shiga toxin inh, NS1 function inh)
O=[N+]([O-])c1ccc(S(=O)(=O)N2CCN(c3ccnc4cc(Cl)ccc34)CC2)cc1	Pf growth 48h 5.22µM, Pf growth 96h 2.62µM (no result: FBPA Giardia inh)
CCN(CC)C(=O)CSc1nc(N)c(C(=O)Nc2ccc(OC)cc2)s1	none
O=C1C=C(Nc2cccc(Cl)c2)CC(c2ccco2)C1 (stereo unspecified)	Pf growth 48h inconclusive (no result: Pf growth 96h)
COc1ccc([C@]23Cc4ccccc4C(O2)C2=C(CCCC2=O)O3)cc1	Pf growth 48h inconclusive, Pf growth 96h 1.5µM
O=C1N(Cc2cccnc2)C[C@@H]2C[C@@H](c3cccc(OCc4ccccc4)c3)N3CCC[C@@]123	Pf growth 48h inconclusive, Pf growth 96h inconclusive
CN(C)c1ccc(C=Nc2cnn(C)c2C(N)=O)cc1	CHX counter 39, Pf growth 96h inconclusive, Shiga toxin inh 90
CCC(C)(C)NC(=O)C(c1ccc(F)cc1)N(Cc1ccc(OC)cc1)C(=O)c1cnccn1 (stereo unspecified)	CHX counter 31.3, Pf growth 48h inconclusive, Pf growth 96h inconclusive, Shiga toxin inh 60.4
Cc1oc2c(c1C(=O)c1ccccc1)C(=O)C(=O)c1ccccc1-2	FBPA Giardia inh 1.1µM, Pf growth 48h 9.3µM, Pf growth 96h 13µM
Cc1cccc(C)c1NC(=O)c1c(O)c2ccccc2[nH]c1=O	none
Cc1cc(C(=O)CSCCCn2c(=O)[nH]c3ccccc32)c(C)n1C	Pf growth 48h 13.1µM
Cc1cc(CNCc2cn(C)nc2-c2ccc(Oc3ccccc3)cc2)on1	CHX counter 17, Pf growth 48h inconclusive, Pf growth 96h 12µM
O=C(c1ccco1)c1cn(CC(=O)N2CCCCCC2)c2ccccc12	Pf growth 48h inconclusive
C=C[C@]1(C)Cc2occ(C)c2C[C@H]1C(=C)C(=O)O	none (no result: CHX counter, Pf growth 48h, Pf growth 96h, Shiga toxin inh, NS1 function inh)
CC(C)C[C@H]1COC(c2ccc(Br)cc2)=N1	CHX counter 39.4, Shiga toxin inh active (no result: Pf growth 48h, Pf growth 96h, NS1 function inh)
O=C(COc1ccccc1)NCC(=O)Nc1ccncc1	none (no result: CHX counter, FBPA Giardia inh, Shiga toxin inh, NS1 function inh)
CCOc1ccc(NC(=O)/C(C=Nc2ccccc2)=C(\C)O)cc1	none
Cc1ccc(CNC(=O)Cc2ccc(-c3ccccc3)cc2)cc1	none
CCC(C)CCN1C(Nc2ccccc2)=NC[C@@H]1C (stereo partly specified)	none
COc1ccc(Nc2nc(N)nc(SCc3nnc(C)s3)n2)cc1	CHX counter 25, Pf growth 96h inconclusive
CCOc1ccc(NC(=O)Nc2cc(C)ccc2F)cc1	CHX counter 34, Shiga toxin inh 54 (no result: Pf growth 48h)
CC(C)=CCC[C@](C)(O)C1CC=C(C)CC1 (stereo partly specified)	none (no result: CHX counter, Shiga toxin inh, NS1 function inh)
Cc1cc(C(=O)Nc2cccc3ccccc23)n(-c2ccccc2)n1	Pf growth 96h 3.3µM (no result: NS1 function inh)
Cc1ccccc1OCCC(=O)N(CC(C)C)c1c(N)n(Cc2ccccc2)c(=O)[nH]c1=O	Pf growth 48h 12µM, Pf growth 96h inconclusive (no result: CHX counter, FBPA Giardia inh, Shiga toxin inh, NS1 function inh)
Cc1csc2c(N(C)CCO)ncnc12	Pf growth 48h inconclusive
Clc1ccc2[nH]c(-c3ccccc3)cc2c1	CHX counter 46, Shiga toxin inh 70
O=C(Cn1c(NCCO)nc2ccccc21)Nc1ccc2c(c1)OCCCO2	none (no result: CHX counter, FBPA Giardia inh, Shiga toxin inh, NS1 function inh)
Cc1ccc2c(c1)C(c1ccncc1)=NNC(c1ccc(F)cc1)=N2	Pf growth 48h inconclusive (no result: NS1 function inh)

Screening results deposited in PubChem by National Center for Advancing Translational Sciences (NCATS).
